The values below come from PubChem BioAssay (NCATS).

Several values for one entry are separate records, joined by “and”; a condition that tells them apart may be missing. Identical values can stand only once. Unmarked numbers belong to inactive results. Inconclusive results are not listed. Activity calls are given as the source filed them.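 The calls were made as follows, unless noted: active = compounds whose dose series gives a full or clear partial fitted curve of increased nuclear translocation; inconclusive = weak partial curve or effect only at the top dose; inactive = no dose-dependent translocation response.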

System in the first test: not listed separately
In words: Stat Signaling Pathway (AID 446; active = well fitted curve in either direction with a large enough effect, not every such curve was filed as active;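 also: ME-180 cervical cancer cells given 40 pM IL-6 alongside compound; SIE-controlled beta-lactamase reporter measured as 460/530 nm FRET emission ratio; % is scaled to controls: 0 for no effect and ±100 for the full control effect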). The conditions noted are these: ME-180 (cervical carcinoma) SIE beta-lactamase reporter, IL-6 stimulated, 5 h; at 38 µM (top of the series). The procedure, abridged:
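ME-180 SIE-bla cells; overnight plating; cpd + IL-6 40 pM, 5 h, 37 C; LiveBLAzer 2.5 h RT; 460/530 nm emission ratio. Normalized to 300 pM IL-6 and 125 nM JAK inhibitor controls.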
With `CN1CCC[C@@H]1c1cccnc1`, the activity, negative = inhibition was -4.46%.

`Nc1cc(Cl)c(NC2=NCCN2)c(Cl)c1`: the activity, negative = inhibition was -3.42%.

As for `C[C@@H]1C(=O)NC2=Nc3cccc(Cl)c3CN21`, the activity, negative = inhibition is -15.9%.

The target in a further test is Glucocorticoid receptor (Homo sapiens) (UniProt P04150). The test is described as follows: GR-GFP Redistribution (AID 450). Also: potency is read from the fitted curve at half-maximal effect. The conditions noted are these: U2OS GR-GFP nuclear translocation, laser cytometry, 2 h.
Sequence of Glucocorticoid receptor (Homo sapiens) (P04150 whole entry, looked up): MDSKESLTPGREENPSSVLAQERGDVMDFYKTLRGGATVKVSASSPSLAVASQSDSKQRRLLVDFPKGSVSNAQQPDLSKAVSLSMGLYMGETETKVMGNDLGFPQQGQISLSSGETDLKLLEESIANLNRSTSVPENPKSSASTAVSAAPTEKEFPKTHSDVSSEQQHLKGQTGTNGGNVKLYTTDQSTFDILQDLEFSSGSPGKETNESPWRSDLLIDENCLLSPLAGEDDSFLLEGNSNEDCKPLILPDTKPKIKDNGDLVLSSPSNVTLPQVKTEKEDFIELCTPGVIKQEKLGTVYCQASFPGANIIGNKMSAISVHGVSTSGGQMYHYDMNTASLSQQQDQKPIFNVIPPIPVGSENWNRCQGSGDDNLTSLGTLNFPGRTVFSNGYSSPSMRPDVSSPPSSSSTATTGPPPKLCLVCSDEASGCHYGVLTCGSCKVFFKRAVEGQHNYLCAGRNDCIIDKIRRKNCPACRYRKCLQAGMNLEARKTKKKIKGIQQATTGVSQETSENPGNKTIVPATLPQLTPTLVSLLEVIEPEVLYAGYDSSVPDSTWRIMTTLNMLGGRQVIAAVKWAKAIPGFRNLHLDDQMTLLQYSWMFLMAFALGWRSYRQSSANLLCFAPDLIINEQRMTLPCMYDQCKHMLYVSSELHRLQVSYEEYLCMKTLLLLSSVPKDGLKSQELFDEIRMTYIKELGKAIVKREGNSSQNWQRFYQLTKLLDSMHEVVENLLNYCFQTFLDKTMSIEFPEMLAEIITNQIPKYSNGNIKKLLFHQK
On to `CN1CCN(C(c2ccccc2)c2ccccc2)CC1`, for which the Potency is above 20.6 µM.

For the compound `CCCCOc1ccc(C(=O)CCN2CCCCC2)cc1`, the Potency was above 20.6 µM.

Consider `CCN1CCN(c2cc3c(cc2F)c(=O)c(C(=O)O)cn3C2CC2)CC1`, for which the Potency was above 20.6 µM.

As to `CC(C)N=C(N)/N=C(\N)Nc1ccc(Cl)cc1`, the Potency was above 20.6 µM.

For `CCC(C(=O)OCCN(CC)CC)c1ccccc1` (configuration not stated), the Potency was above 20.6 µM.

Consider `CCCC(=O)Nc1ccc(OCC(O)CNC(C)C)c(C(C)=O)c1` (configuration not stated), for which the Potency was above 20.6 µM.

With `COc1cc(NS(C)(=O)=O)ccc1Nc1c2ccccc2nc2ccccc12`, the Potency is above 46 µM.

Turning to `CC(=O)OCC(=O)[C@@]1(OC(C)=O)[C@@H](C)C[C@H]2[C@@H]3C[C@H](F)C4=CC(=O)C=C[C@]4(C)[C@@]3(F)[C@@H](O)C[C@@]21C`, the Potency is 0.000878 µM (active).

Take `Nc1cc(Cl)c(NC2=NCCN2)c(Cl)c1`: the Potency is above 46 µM.

Regarding `CC1(C)O[C@@H]2C[C@H]3[C@@H]4C[C@H](F)C5=CC(=O)CC[C@]5(C)[C@H]4[C@@H](O)C[C@]3(C)[C@]2(C(=O)CO)O1`, the Potency was 0.00217 µM (active).

Regarding `CCN(CCCCOC(=O)c1ccc(OC)c(OC)c1)C(C)Cc1ccc(OC)cc1` (configuration not stated), the Potency is above 20.6 µM.

As to `CC(C)(Oc1ccc(Cl)cc1)C(=O)O`, the Potency was > 20.6 µM and > 46 µM.

As for `CN1CCN(CCCN2c3ccccc3Sc3ccc(S(=O)(=O)N(C)C)cc32)CC1`, the Potency was above 20.6 µM.

Take `C[C@H](CCC(=O)O)[C@H]1CC[C@H]2[C@@H]3C(=O)C[C@@H]4CC(=O)CC[C@]4(C)[C@H]3CC(=O)[C@]12C`: the Potency is above 20.6 µM.

With `NCCCC[C@H](N[C@@H](CCc1ccccc1)C(=O)O)C(=O)N1CCC[C@H]1C(=O)O`, the Potency is above 20.6 µM.

Take `CC(CCc1ccccc1)NCC(O)c1ccc(O)c(C(N)=O)c1` (configuration not stated): the Potency is above 20.6 µM.

On to `C[C@]12CC[C@H]3[C@@H](CCC4=CC(=O)CC[C@@]43C)[C@@H]1CC[C@@H]2C(=O)CO`, for which the Potency is 0.0356 µM (active).

As for `Oc1c(Cl)cc(Cl)cc1Sc1cc(Cl)cc(Cl)c1O`, the Potency is above 20.6 µM.

For the compound `C[C@@H]1C[C@H]2[C@@H]3CCC4=CC(=O)C=C[C@]4(C)[C@@]3(F)[C@@H](O)C[C@]2(C)[C@H]1C(=O)CO`, the Potency was above 20.6 µM.

With `CCCCCCCCCCCCCCCC[N+](C)(C)CCN(Cc1ccc(OC)cc1)c1ncccn1`, the Potency was above 20.6 µM.

On to `O=C(OCCOCCO)c1ccccc1Nc1cccc(C(F)(F)F)c1`, for which the Potency is above 20.6 µM.

Consider `C[C@@H]1C(=O)NC2=Nc3cccc(Cl)c3CN21`, for which the Potency is above 46 µM.

Turning to `CC(=O)OCC(=O)[C@@]12OC(C)(C)O[C@@H]1C[C@H]1[C@@H]3C[C@H](F)C4=CC(=O)C=C[C@]4(C)[C@@]3(F)[C@@H](O)C[C@@]12C`, the Potency is 0.00057 µM (active).

Take `CC(=O)N(O)CCCCCNC(=O)CCC(=O)N(O)CCCCCNC(=O)CCC(=O)N(O)CCCCCN`: the Potency is above 20.6 µM.
